Assay results published in ChEMBL document CHEMBL1201862, “PubChem BioAssay data set” (2004).
In all, about 390,000 compounds went through this assay and about 4,000 (1%) were called active. About 7% were inconclusive and are not listed. No cut-off for these calls is given here. The sample as a whole holds a higher share of actives than the screen did.

biological target: T1, DNA polymerase iota (Homo sapiens) (UniProt Q9UNA4); assay: qHTS for Inhibitors of Polymerase Iota. [Related pubchem assays (depositor defined):AID588623]; format: functional
T1 sequence (whole entry): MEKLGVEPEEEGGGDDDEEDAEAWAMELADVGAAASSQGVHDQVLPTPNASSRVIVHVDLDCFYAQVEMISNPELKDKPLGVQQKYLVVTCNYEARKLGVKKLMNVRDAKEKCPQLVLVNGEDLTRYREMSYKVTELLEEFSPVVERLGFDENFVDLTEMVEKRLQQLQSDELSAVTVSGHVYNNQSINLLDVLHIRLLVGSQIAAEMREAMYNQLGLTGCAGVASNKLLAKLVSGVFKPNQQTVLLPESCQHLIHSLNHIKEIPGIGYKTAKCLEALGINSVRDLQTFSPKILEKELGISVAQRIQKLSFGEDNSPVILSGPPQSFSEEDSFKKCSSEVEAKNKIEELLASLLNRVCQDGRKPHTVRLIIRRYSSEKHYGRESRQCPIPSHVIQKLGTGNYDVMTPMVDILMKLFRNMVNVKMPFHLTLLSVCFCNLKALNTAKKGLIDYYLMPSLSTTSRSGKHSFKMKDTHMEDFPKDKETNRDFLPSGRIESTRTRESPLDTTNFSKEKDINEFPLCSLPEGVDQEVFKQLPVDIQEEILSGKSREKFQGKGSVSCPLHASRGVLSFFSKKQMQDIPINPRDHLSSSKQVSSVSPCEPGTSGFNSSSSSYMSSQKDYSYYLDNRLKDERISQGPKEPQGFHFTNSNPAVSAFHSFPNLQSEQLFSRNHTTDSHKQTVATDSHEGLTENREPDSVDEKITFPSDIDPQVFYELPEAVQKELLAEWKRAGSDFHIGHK

Row | SMILES | Potency
1 | Cl.NC(CCC(=O)O)C(=O)O (configuration not stated) | inactive
2 | COc1ccc(OC)c(/C=C/c2cccc3c2N(CCCCI)C=S3/C=C/c2cc(OC)ccc2OC)c1 (configuration not stated) | 70.8 µM (active)
